Compound activity from PubChem BioAssay.
Hits are enriched below; roughly 12% of the tested compounds scored in any of these assays.
Lmaj promast – reduces viability of Leishmania major promastigotes; resazurin fluorescence viability; inhibition, % at 10 µM; 200,000 compounds, 9% hits; AID 1063; in the data active = inhibition above about 50%;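 note: promastigotes grown with compound for 44 hours at 28 °C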
Arbovirus inh – arbovirus infection inhibition | arbovirus infection cell-based antiviral screen | inhibition, % at 10 µM | 200,000 compounds, 0.37% hits | AID 1251; in the data active = inhibition above about 30%
WT yeast gro inh – growth inhibition of WT yeast, mitochondrial fusion screen. 190,000 compounds, 2.1% hits. inhibition, % at 10 µM. mitochondrial fusion phenotypic screen, WT strain; in the data active = inhibition above about 58%; tested in S. cerevisiae
CHOP inhibitor – blocks CHOP induction under ER stress; CHO-K1 CHOP-promoter luciferase, tunicamycin-induced, 15-18 h; inhibition, % at 10 µM; 220,000 compounds, 3.8% hits;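 active = compounds that reduced the stress-induced luciferase reporter signal by more than about 70% of percent inhibition, limit read from the data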
Of the large screens only hits and unclear results are named; the others gave an inactive call.

N=C1C(c2nc3ccccc3c(=O)[nH]2)=C(O)CN1CCc1ccccc1	Lmaj promast 60
COc1cccc(NC(=S)N(Cc2ccco2)C(C)c2ccco2)c1 (configuration not stated)	none
CC1(C)CC2CC(C)(CN2S(=O)(=O)c2ccc(C(=O)Nc3ccc(Cl)c(S(=O)(=O)N4CCOCC4)c3)cc2)C1 (configuration not stated)	Lmaj promast 97
Cc1cc(C)n(C(=O)/C=C/c2cccs2)n1	none (no result: Lmaj promast, Arbovirus inh, WT yeast gro inh)
Cc1cc(C)c2nc(N3CCC(C(=O)N4CCCC4)CC3)sc2c1	none
CCS(=O)(=O)c1ccc(OC)c(N=Nc2ccc(O)c3ncccc23)c1	Lmaj promast 100
Cc1cc(=O)[nH]c(SCC(=O)OCc2ccccc2)c1C#N	none
CC(c1cccs1)N(Cc1ccco1)C(=S)Nc1ccccc1Cl (configuration not stated)	WT yeast gro inh 63.4
COc1ccc(-c2noc(-c3ccoc3C)n2)cc1	none
Cc1ccc(N2C(=O)c3cccc4c(N)ccc(c34)C2=O)c2cccnc12	none (no result: Lmaj promast, Arbovirus inh, WT yeast gro inh)
COc1cccc(-n2c(=O)c3cc(OC)c(OC)cc3n(CC(=O)Nc3cc(C)[nH]n3)c2=O)c1	none
CCCN1CCN(CCCNC(=O)C2CCCN(c3nc4ccc(OCC)cc4s3)C2)CC1 (configuration not stated)	Lmaj promast 64
CCn1c(SCC(=O)N2CCCCC2)nc(O)cc1=O	none
CC/C=C\[C@H](O)[C@H](O)C1=C(C)C(=O)[C@]2(O1)C(=O)N[C@@](OC)(C(=O)c1ccccc1)C2O (some centres not stated)	none
O=C(Nc1ccc(OCC(F)(F)C(F)F)c(C(F)(F)F)c1)c1ccccc1O	Lmaj promast 100, WT yeast gro inh 75, CHOP inhibitor 108
CCOC(=O)c1cnc2c(C(=O)OC)cccc2c1NCc1cccnc1	none
COc1cccc(NCc2cc3c(C(C)(C)C)nn(-c4ccccc4)c3[nH]c2=O)c1	CHOP inhibitor 71
COc1cc2nc(-c3ccccc3)nc(N3CCCC3)c2cc1OC	CHOP inhibitor 82.0
Cc1nn(-c2ccccc2)c(N)c1N=Nc1ccc2ccccc2c1	WT yeast gro inh 70
O=C(c1ccccc1[N+](=O)[O-])n1cnc2ccccc21	none
CC(C)c1[nH]nc2c1C(c1cccs1)C(C#N)=C(N)O2 (configuration not stated)	Lmaj promast 59
COc1ccc(CCN2CCC(Nc3nc4ccccc4n3Cc3ccc(F)cc3)CC2)cc1	Lmaj promast 100.4 (no result: CHOP inhibitor)
CCOC(=O)C(=O)Nc1ccccc1C(=O)NCc1ccccc1	none
CC(C)(C)C(=O)Cn1c(=N)n(Cc2ccccc2Cl)c2ccccc21	Lmaj promast 100
CCn1c(COc2ccc(=O)n(-c3ccccc3)n2)nnc1SC	none
Cc1cc[n+](-c2nc([O-])n(-c3ccccc3)c2C=O)cc1	none (no result: Arbovirus inh, WT yeast gro inh, CHOP inhibitor)
Cc1ccc(Sc2nnc(-c3ccccc3)cc2C#N)cc1	none
O=C(O)CCCN=CC1=C(O)C(C(=O)c2ccccc2)CCC1=O (configuration not stated)	none
O=C(CNC(=O)C1COc2ccccc2O1)N/N=C\c1ccc(Cl)cc1 (configuration not stated)	none (no result: Lmaj promast, Arbovirus inh, WT yeast gro inh)
CCOc1ccccc1OCCNC1CCCC1	none
COc1cccc(NC(=O)c2nnn(Cc3ccc(Br)cc3F)c2N)c1	CHOP inhibitor 73
N#Cc1cc(NC2CCCC2)c([N+](=O)[O-])cc1C#N	Lmaj promast 61
Cc1[nH]n(-c2c(Cl)cc(Cl)cc2Cl)c(=O)c1C=Nc1ccc(S(=O)(=O)N2CCOCC2)cc1	none
COc1cc(SC#N)ccc1N=Cc1c(C)[nH]n(-c2ccc(C)c(C)c2)c1=O	Lmaj promast 99, CHOP inhibitor 107
CCCN(CC1CC1)C(=S)Nc1ccccc1F	none
C#CC(C)OC(=O)Nc1cnccc1C(F)(F)F (configuration not stated)	none (no result: Lmaj promast, Arbovirus inh, WT yeast gro inh)
Cc1sc2nc(-c3cccnc3)nc(Cl)c2c1-c1ccccc1	Lmaj promast 61
Cc1cc(=O)[nH]c2c1c(C)nn2C1CCOC(C)(C)C1 (configuration not stated)	none
Cc1cccc(CN2C(=O)N/C(=C/c3ccc(C)s3)C2=O)c1	CHOP inhibitor 89.7 (no result: WT yeast gro inh)
CCOC(=O)C1=C(C)NC(C)=C(C(=O)OCC)C1c1sccc1C	Lmaj promast 96
CCOC(=O)c1c(C)[nH]c(C(=O)COC(=O)/C=C/c2ccc(O)c(OC)c2)c1C	Lmaj promast 99.0
Cc1nn(-c2ccccc2)c(OC(=O)c2cccs2)c1S(=O)(=O)c1ccc([N+](=O)[O-])cc1	none
Cc1ccc(C(=O)c2ccccc2C(=O)OCC(=O)Nc2ccc(SC(F)F)cc2)cc1	Lmaj promast 66.1
c1ccc(CC(Nc2ccccn2)c2ccccc2)cc1 (configuration not stated)	none
Cc1cc(OCC(O)CN2C(C)CCCC2C)ccc1C(C)C (configuration not stated)	Lmaj promast 97
O=C(COc1ccc(Cl)cc1Cl)N1CCCN(C(=O)COc2ccc(Cl)cc2Cl)CC1	Lmaj promast 97, WT yeast gro inh 76
